DT40 TDP1 no CPT: qHTS for Inhibitors of human tyrosyl-DNA phosphodiesterase 1 (TDP1): qHTS in cells in absence of CPT | DT40 Tdp1-/- hTDP1 cells, no CPT, ATP luminescence, 48 h | Potency, µM (highest dose often 46.2 µM), most hits filed as inhibitors | 420,000 tested, 15% active | AID 686978, 2013; further: nearly all actives have a fitted effect of over 55% in size
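Chicken DT40 Tdp1-/- cells complemented with human TDP1, screened without camptothecin (DMSO vehicle only), 400 cells/well. Compounds pin-transferred, cells incubated at 37 °C for at least 48 hr. Growth read as ATP-dependent luminescence (CellTiter-Glo, 30 min at RT).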
TDP1 cell CPT: growth inhibition of DT40 Tdp1-/-;hTDP1 cells with camptothecin (screen for TDP1 inhibitors). 420,000 tested, 12% active. chicken DT40 Tdp1-/-;hTDP1 cells + 20 nM CPT, ATP luminescence, 48 h. Potency, µM (highest dose often 46.2 µM), hits mostly inhibitors; further: nearly all actives have a fitted effect of over 55% in size
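Cell growth measured by CellTiter-Glo luminescence after a minimum 48 h, 37 C compound exposure with 20 nM CPT in Tdp1-knockout DT40 cells stably expressing hTDP1, seeded 400/well; qHTS titration format.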
HT1080 IDH1KD tx: HT-1080 IDH1 knockdown cell toxicity (counter line) | HT-1080 IDH1 knockdown viability, ATP luminescence, 48 h | Potency, µM (top dose mostly 46.1 µM), usual class: cytotoxic | 360,000 tested, 2% active | AID 686971
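Luminescent ATP read-out (CellTiter-Glo, 10 min at room temperature) after 48 h compound exposure at 37 °C gave viability of IDH1-knockdown HT-1080 cells. Activity was normalised to DMSO and cell-free wells, then fitted as concentration-response curves.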
HT1080NT lethal: kills 2HG-producing HT-1080-NT fibrosarcoma cells | Potency, µM (doses to about 46.1 µM), hits mostly cytotoxic | HT-1080-NT fibrosarcoma viability, CellTiter-Glo ATP luminescence, 48 h | 360,000 tested, 1.6% active;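 further: NT is the 2HG producing partner of a matched IDH1 knockdown line; nearly all actives have a fitted effect of over 55% in size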
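Fibrosarcoma NT cells, 750 per well in 5% FBS RPMI, were exposed to compound for 48 hours. Viability: CellTiter-Glo luminescence.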
IL-1B inflam inh: inflammasome signaling inhibition, IL-1 beta readout. THP-1 LPS/ATP IL-1B secretion, AlphaLISA, 16 h; active compounds read low. activity change, % at 57.5 µM. 360,000 tested, 4.7% active. AID 743279; in the data active means activity change below about -50%; inconclusive means mostly about -30% to -49%
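Secreted IL-1B measured by AlphaLISA bead assay after 16 h compound exposure of THP-1 cells; compounds (final up to 57.5 uM) added 1 h before LPS (250 ng/mL) and ATP (1.25 mM) stimulation; lower signal means less secretion.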
Each line names hits and unclear results; the compound was inactive in the other large screens. A selection: hits, their analogues and other compounds. The true share with any hit is near 19%. Unless noted, the call rests on the fitted dose curve; in most records, active means well fitted curve in the direction sought with a large enough effect; inconclusive means small, poorly fitted or top-dose-only effect, or another doubt; inactive means no such curve, though single readings can be large; an effect the other way counts as inactive or inconclusive.

C[C@H](NC(=O)N1CCn2c1nc1ccccc12)C(=O)NCC1CCCO1 (stereo not given in full)	none
O=C(CSc1nc2cc(Cl)ccc2c(=O)n1Cc1ccco1)Nc1ccc(S(=O)(=O)N2CCOCC2)cc1	none
Cc1nn2cc(-c3cccc(Cl)c3)cnc2c1Cl	DT40 TDP1 no CPT 15µM, TDP1 cell CPT 16µM, HT1080 IDH1KD tx inconclusive
COc1ccccc1N1CCN(C(=O)C2CCC(Cn3c(=S)[nH]c4ccccc4c3=O)CC2)CC1 (stereo not given)	DT40 TDP1 no CPT inconclusive, TDP1 cell CPT 23µM
Cc1nc2ccccc2n1CC(O)COc1ccc(C(=O)O)cc1 (stereo not given)	none (no result: HT1080 IDH1KD tx, HT1080NT lethal, IL-1B inflam inh)
N=c1n(N)c2ccccc2n1CC(=O)c1ccc(Br)cc1	DT40 TDP1 no CPT 21µM, TDP1 cell CPT 23µM, HT1080 IDH1KD tx inconclusive, HT1080NT lethal inconclusive, IL-1B inflam inh -94
Cc1ccc(C(=O)CSc2nc(-c3ccccc3)nc3c2CCCC3)cc1C	none (no result: HT1080 IDH1KD tx, HT1080NT lethal, IL-1B inflam inh)
CC(C)(C)NC(=O)c1ccc(Sc2ccccc2)c([N+](=O)[O-])c1	DT40 TDP1 no CPT 8.2µM, TDP1 cell CPT inconclusive
COc1cccc(-c2cnc(C(O)c3ccc(F)c(C)c3)[nH]2)c1 (stereo not given)	DT40 TDP1 no CPT inconclusive, TDP1 cell CPT inconclusive
COc1ccccc1N1CCN(c2ccc([N+](=O)[O-])cc2Cl)CC1	DT40 TDP1 no CPT 12µM, TDP1 cell CPT 15µM, HT1080 IDH1KD tx inconclusive, HT1080NT lethal inconclusive
CCCCN(C)CCNC(=O)c1cc2c(-c3ccccc3F)nn(C)c2s1	DT40 TDP1 no CPT inconclusive, HT1080 IDH1KD tx inconclusive, HT1080NT lethal 18.4µM, IL-1B inflam inh -97.2
COCCOC(=O)N1CCCCC1c1cc(C(=O)NCc2ccc(Cl)c(Cl)c2)no1 (stereo not given)	DT40 TDP1 no CPT inconclusive, TDP1 cell CPT 15µM
CCCC(=O)N(Cc1cc(=O)[nH]c2ccccc12)c1cccc(C)c1	DT40 TDP1 no CPT inconclusive
O=C(Nc1ccc([N+](=O)[O-])cc1)Nc1ccc(N2CCOCC2)c2nonc12	DT40 TDP1 no CPT 23µM, TDP1 cell CPT 21µM, IL-1B inflam inh inconclusive
Cc1onc(-c2ccccc2)c1C(=O)N1CCN(c2ncccc2C(F)(F)F)CC1	DT40 TDP1 no CPT inconclusive, TDP1 cell CPT 23.1µM
Cc1cccc(C)c1C(O)c1ncc(-c2cccc(F)c2)[nH]1 (stereo not given)	none
Cc1cccc(C)c1NC(=O)C(c1ccc(-c2ccccc2)cc1)n1c(=O)c(-c2ccco2)nc2ccccc21 (stereo not given)	DT40 TDP1 no CPT inconclusive, TDP1 cell CPT inconclusive
Cc1cc2ccccn2c1C(=O)c1ccc(C#N)cc1	DT40 TDP1 no CPT 23µM, TDP1 cell CPT inconclusive
Cc1c(Cl)cccc1NC(=O)C(C)n1nnc2sc3c(c2c1=O)CCCC3 (stereo not given)	TDP1 cell CPT inconclusive (no result: HT1080 IDH1KD tx, HT1080NT lethal, IL-1B inflam inh)
Cc1ccc(S(=O)(=O)C(CNC(=O)C(C)C)c2cccs2)cc1 (stereo not given)	none
CCNC(=O)C1(C)CCN(Cc2ccc(C(F)(F)F)cc2)C1 (stereo not given)	TDP1 cell CPT inconclusive
COc1cc2cc(CN(CCN3CCOCC3)C(=O)Nc3ccc(F)cc3)c(=O)[nH]c2cc1OC	none
Cc1cc(Cl)cc(Cl)c1OCCOc1cccc2cccnc12	DT40 TDP1 no CPT inconclusive, TDP1 cell CPT 23.1µM, HT1080 IDH1KD tx inconclusive, HT1080NT lethal inconclusive
c1ccc(-c2cc3nc(NCc4cccs4)nc(NCc4ccc5occc5c4)c3s2)cc1	DT40 TDP1 no CPT inconclusive, TDP1 cell CPT inconclusive, HT1080 IDH1KD tx 18µM, HT1080NT lethal 16µM, IL-1B inflam inh -89
CCN(CC)c1ccc(N=CN2CCOCC2)cc1	none
Fc1ccccc1Cc1nnc2n1N=C(c1ccc(Cl)cc1)CS2	none
CCCCn1c(SCC(=O)c2cc(OC)ccc2OC)nc2cc(S(N)(=O)=O)ccc21	none
O=C(CSc1nc(-c2ccco2)cc(C(F)(F)F)n1)Nc1ccc2c(c1)OCO2	DT40 TDP1 no CPT inconclusive, TDP1 cell CPT inconclusive, HT1080 IDH1KD tx inconclusive, HT1080NT lethal inconclusive
COCC(C)n1c(SCc2cc(C(=O)OC)c(C)o2)nc2ccccc2c1=O (stereo not given)	DT40 TDP1 no CPT 5.8µM, TDP1 cell CPT 4.1µM
COC(=O)c1ccc(COc2ccc(/C=N/O)cc2)o1	none
Cc1ccc(CCNC(=O)c2cc3sccc3n2Cc2ccc(C)cc2)cc1	DT40 TDP1 no CPT inconclusive (no result: HT1080 IDH1KD tx, HT1080NT lethal, IL-1B inflam inh)
Cc1nc(N2CCOCC2)c2oc3ccccc3c2n1	DT40 TDP1 no CPT 18µM, TDP1 cell CPT inconclusive

Compound activity: PubChem BioAssay, National Center for Advancing Translational Sciences (NCATS)
